Our source for the growth inhibition values is PubChem BioAssay (NCI).

This is part of a sample that, as a whole, favours compounds with a hit. Of some 79,000 tested, about 15% had one in any assay. Active and inactive are the calls of the source. Rule as the data show it: active = growth inhibition above about 70%; inactive = the rest.

This assay is described as follows: NCI Yeast Anticancer Drug Screen. Data for the wt2 strain (AID 169).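 Also: 0% = growth of vehicle-treated yeast cultures.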 The conditions noted are these: S. cerevisiae wt2 strain growth inhibition, hits give high values. How it is done:
Growth inhibition of yeast strains with defined genetic alterations is measured as a screen for potential anti-cancer activity. Selected strains with alterations in DNA damage repair or cell cycle control were exposed to compounds and growth inhibition was measured relative to vehicle treated controls. The strain used in this assay is wt2

For `Cc1c2c(nc3ccccc13)C(=O)c1cccnc1C2=O`, the growth inhibition reads like this: (at 1.2 µM) 3% (inactive); (at 3.7 µM) -3% (inactive); (at 11.0 µM) 17% (inactive); (at 33.0 µM) 20% (inactive); (at 100.0 µM) 73% (active).
`Cc1cccc(/C=N/NC(=S)NC2CCCCC2)n1`: the growth inhibition by setting is: (at 1.2 µM) -4% (inactive); (at 3.7 µM) -4% (inactive); (at 11.0 µM) 1% (inactive); (at 33.0 µM) 26% (inactive); (at 100.0 µM) 18% (inactive).
Consider `Nc1ccc(S(=O)(=O)Nc2nc3c(c(=O)[nH]2)CCCC3)cc1`, for which the growth inhibition reads like this: (at 1.2 µM) 29% (inactive); (at 3.7 µM) 73% (active); (at 11.0 µM) 99% (active); (at 33.0 µM) 100% (active); (at 100.0 µM) 100% (active).
In the case of `CCC(/C=C/c1ccccc1)=N\Nc1ccc(Cl)c(Cl)c1`, the growth inhibition by setting is: (at 1.2 µM) -2% (inactive); (at 3.7 µM) -5% (inactive); (at 11.0 µM) 7% (inactive); (at 33.0 µM) 22% (inactive); (at 100.0 µM) 95% (active).
For the compound `O=C1c2ccccc2-c2cc3ccccc3c(=O)n21`, the growth inhibition runs as follows: (at 1.2 µM) 4% (inactive); (at 3.7 µM) 9% (inactive); (at 11.0 µM) 31% (inactive); (at 33.0 µM) 73% (active); (at 100.0 µM) 73% (active).
`CN(C)/C(=N/C(=S)Nc1ccccc1)SCc1ccccc1`: the growth inhibition reads like this: (at 1.2 µM) -2% (inactive); (at 3.7 µM) -2% (inactive); (at 11.0 µM) 0% (inactive); (at 33.0 µM) 11% (inactive); (at 100.0 µM) 14% (inactive).
As for `NCCCSc1ccccc1`, the growth inhibition is -2% (inactive) (at 1.2 µM); -2% (inactive) (at 3.7 µM); -2% (inactive) (at 11.0 µM); -2% (inactive) (at 33.0 µM); -1% (inactive) (at 100.0 µM).
For `O=C(O)C(=Cc1ccc(-c2ccccc2)cc1)C(=O)O`, the growth inhibition was 0% (inactive) (at 1.2 µM); 3% (inactive) (at 3.7 µM); 17% (inactive) (at 11.0 µM); 61% (inactive) (at 33.0 µM); 89% (active) (at 100.0 µM).
